# Test results: PubChem BioAssay (NCATS)
# Values joined by “and” are separate entries in the source; they are usually repeats but may differ in a detail not shown here. Equal entries are not always repeated. Results filed as inconclusive are left out. Active and inactive are the calls of the source. Unless noted, the call rests on the fitted dose curve; in most records, active means well fitted curve in the direction sought with a large enough effect in the repeat runs; inconclusive means weak or mixed curves; inactive means no such curve, though single readings can be large; an effect the other way counts as inactive or inconclusive.
# Assays:
# [1] = molecular target: Cytochrome P450 2D6 (Homo sapiens) (UniProt P10635); test: Cytochrome P450 family 2 subfamily D member 6 (CYP2D6) small molecule antagonists: luciferase biochemical (cell-free) qHTS assay (AID 1645840); further: nearly all actives have a fitted effect of over 55% in size; further: potency means the concentration at half of the fitted maximal effect
# Method in brief: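 P450-Glo luminescent screen: recombinant CYP2D6 enzyme–proluciferin substrate mix preincubated with compound 10 min at room temperature, then NADPH regeneration added for 1 h at room temperature. Detection reagent added for 20 min; luciferin light read as relative luminescence units.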
# [2] = molecular target: Cytochrome P450 2C9 (Homo sapiens) (UniProt P11712); test: Cytochrome P450 family 2 subfamily C member 9 (CYP2C9) small molecule antagonists: luciferase biochemical (cell-free) qHTS assay (AID 1645842); further: nearly all actives have a fitted effect of over 55% in size; further: potency means the concentration at half of the fitted maximal effect
# Method in brief: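 Luminescence, after 20 min with luciferin detection reagent, reflected CYP2C9 turnover during a 1 h NADPH-driven reaction at 37C. Enzyme-substrate mix contained 0.4% bovine serum albumin and was preincubated with compound 10 min at room temperature.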
# [3] = molecular target: N-terminal Xaa-Pro-Lys N-methyltransferase 1 (Homo sapiens) (UniProt Q9BV86); test: Confirmatory qHTS for Inhibitors of N-terminal methyltransferase 1 (NTMT1): MTaseGlo Assay (AID 1645874; active means well fitted curve in the direction sought with a large enough effect; an effect the other way counts as inactive or inconclusive;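 further: luminescence from SAH made as NTMT1 methylates SPKRIA peptide using SAM; series mostly up to about 100 µM; nearly all actives have a fitted effect of over 65% in size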)
# Method in brief: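 NTMT1 (125 nM) preincubated 15 min with compound and 100 uM SAM, then 1 uM SPKRIA peptide added for 30 min at room temperature. SAH detected by MTase-Glo luminescence; normalized to no-enzyme and DMSO controls, fitted to 4-parameter Hill.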
# [4] = Primary qHTS for inhibitors of nuclear receptor binding SET domain protein 2 (NSD2) in an isogenic RCH-ACV NSD2 p.E1099K mutant (9B) (AID 1645876; active means well fitted curve in the direction sought with a large enough effect; an effect the other way counts as inactive or inconclusive; further: nearly all actives have a fitted effect of over 70% in size; further: potency means the concentration at half of the fitted maximal effect)
# [5] = Primary qHTS for inhibitors of nuclear receptor binding SET domain protein 2 (NSD2) in an RCH-ACV wild type WT cells (2C) (AID 1645877; active means well fitted curve in the direction sought with a large enough effect; an effect the other way counts as inactive or inconclusive; further: nearly all actives have a fitted effect of over 70% in size; further: potency means the concentration at half of the fitted maximal effect)
# [6] = molecular target: Rap guanine nucleotide exchange factor 3 (Homo sapiens) (UniProt O95398); test: Confirmatory qHTS for agonist of cAMP-regulated guanine nucleotide exchange factor 3 (EPAC1) (AID 1645881; active means well fitted curve in the direction sought with a large enough effect; an effect the other way counts as inactive or inconclusive;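 further: EPAC1 catalysed release of BODIPY-GDP from Rap1B seen as fluorescence loss; nearly all actives have a fitted effect of over 75% in size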)
# [7] = molecular target: Rap guanine nucleotide exchange factor 4 (Homo sapiens) (UniProt Q8WZA2); test: Confirmatory qHTS for agonist of cAMP-regulated guanine nucleotide exchange factor 4 (EPAC2) (AID 1645884; active means well fitted curve in the direction sought with a large enough effect; an effect the other way counts as inactive or inconclusive;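 further: nucleotide exchange releases bodipy-GDP from Rap1 and this lowers its fluorescence; nearly all actives have a fitted effect of over 65% in size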)
# [8] = molecular target: Rap guanine nucleotide exchange factor 3 (Homo sapiens) (UniProt O95398); test: Counterscreen qHTS for antagonist of cAMP-regulated guanine nucleotide exchange factor 3 (EPAC1) (AID 1645888; active means well fitted curve in the direction sought with a large enough effect; an effect the other way counts as inactive or inconclusive;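 further: fluorescence loss as bound BODIPY-GDP is released from Rap1B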)
# Method in brief: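 Rap1B-BODIPY-GDP 250 nM + GDP 50 uM; cpds 7-pt, final 9.74 nM–152 uM (activator mode) or from 7.32 nM upwards (inhibitor mode); RT; FI 480/540 nm at 5 and 30 min, then ± cAMP, reread.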
# Sequence of Cytochrome P450 2D6 (Homo sapiens) (P10635 whole entry, looked up): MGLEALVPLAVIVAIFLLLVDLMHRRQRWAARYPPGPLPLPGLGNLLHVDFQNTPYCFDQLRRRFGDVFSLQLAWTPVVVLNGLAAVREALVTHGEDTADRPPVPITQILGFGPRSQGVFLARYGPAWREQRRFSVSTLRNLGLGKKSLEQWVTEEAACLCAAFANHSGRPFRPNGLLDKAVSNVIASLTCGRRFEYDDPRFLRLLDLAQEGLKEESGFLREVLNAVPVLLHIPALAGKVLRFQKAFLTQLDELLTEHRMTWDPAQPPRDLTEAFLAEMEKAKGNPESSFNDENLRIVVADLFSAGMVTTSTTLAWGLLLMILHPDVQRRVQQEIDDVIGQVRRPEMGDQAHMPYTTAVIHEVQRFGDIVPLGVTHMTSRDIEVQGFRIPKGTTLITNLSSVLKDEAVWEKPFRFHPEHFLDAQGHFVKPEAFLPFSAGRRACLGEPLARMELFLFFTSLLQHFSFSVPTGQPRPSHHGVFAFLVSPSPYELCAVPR
# Sequence of Cytochrome P450 2C9 (Homo sapiens) (P11712 whole entry, looked up): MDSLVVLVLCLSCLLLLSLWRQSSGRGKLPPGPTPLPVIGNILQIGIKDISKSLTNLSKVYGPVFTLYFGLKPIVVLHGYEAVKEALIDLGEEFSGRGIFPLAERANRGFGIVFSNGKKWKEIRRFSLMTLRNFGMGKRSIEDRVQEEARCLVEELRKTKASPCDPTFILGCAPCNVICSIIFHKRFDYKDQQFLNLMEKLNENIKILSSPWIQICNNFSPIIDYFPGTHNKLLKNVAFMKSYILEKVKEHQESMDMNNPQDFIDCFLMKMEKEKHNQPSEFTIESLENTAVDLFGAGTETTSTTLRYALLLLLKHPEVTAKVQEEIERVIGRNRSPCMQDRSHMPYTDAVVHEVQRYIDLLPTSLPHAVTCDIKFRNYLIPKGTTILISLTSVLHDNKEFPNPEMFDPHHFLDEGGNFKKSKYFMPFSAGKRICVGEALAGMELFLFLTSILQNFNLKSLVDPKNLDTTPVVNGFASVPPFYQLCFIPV
# Sequence of Rap guanine nucleotide exchange factor 3 (Homo sapiens) (O95398 whole entry, looked up): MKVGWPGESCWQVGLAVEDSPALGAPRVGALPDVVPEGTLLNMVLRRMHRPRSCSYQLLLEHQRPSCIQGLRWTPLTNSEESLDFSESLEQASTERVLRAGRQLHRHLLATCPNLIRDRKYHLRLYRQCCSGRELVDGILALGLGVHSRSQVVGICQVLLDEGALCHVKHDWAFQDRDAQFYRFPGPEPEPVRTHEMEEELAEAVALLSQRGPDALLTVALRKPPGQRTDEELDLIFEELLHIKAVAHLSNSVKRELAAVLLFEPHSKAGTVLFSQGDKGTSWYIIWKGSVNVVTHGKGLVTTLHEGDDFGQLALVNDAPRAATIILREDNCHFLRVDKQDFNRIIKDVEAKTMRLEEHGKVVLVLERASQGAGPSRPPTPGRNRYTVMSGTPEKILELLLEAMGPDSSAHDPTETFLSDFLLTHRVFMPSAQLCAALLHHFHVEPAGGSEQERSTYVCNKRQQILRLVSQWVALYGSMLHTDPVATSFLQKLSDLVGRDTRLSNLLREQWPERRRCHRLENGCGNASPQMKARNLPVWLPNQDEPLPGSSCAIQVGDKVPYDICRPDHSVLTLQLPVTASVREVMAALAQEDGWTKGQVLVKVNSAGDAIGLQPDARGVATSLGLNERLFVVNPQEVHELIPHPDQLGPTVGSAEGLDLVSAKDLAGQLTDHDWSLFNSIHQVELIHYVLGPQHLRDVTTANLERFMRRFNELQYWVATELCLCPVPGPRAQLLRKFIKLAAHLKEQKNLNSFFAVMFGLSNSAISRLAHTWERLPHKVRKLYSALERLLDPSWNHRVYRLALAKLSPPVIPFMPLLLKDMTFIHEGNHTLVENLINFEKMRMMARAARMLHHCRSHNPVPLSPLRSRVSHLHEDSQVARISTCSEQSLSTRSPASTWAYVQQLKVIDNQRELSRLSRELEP
# Sequence of N-terminal Xaa-Pro-Lys N-methyltransferase 1 (Homo sapiens) (Q9BV86 whole entry, looked up): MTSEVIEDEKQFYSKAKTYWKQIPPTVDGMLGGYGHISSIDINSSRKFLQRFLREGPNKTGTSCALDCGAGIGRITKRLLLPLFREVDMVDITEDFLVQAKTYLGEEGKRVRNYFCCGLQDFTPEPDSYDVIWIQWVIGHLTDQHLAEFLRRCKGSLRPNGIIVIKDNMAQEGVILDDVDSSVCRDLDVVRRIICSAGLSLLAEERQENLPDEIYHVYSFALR
# Sequence of Rap guanine nucleotide exchange factor 4 (Homo sapiens) (Q8WZA2 whole entry, looked up): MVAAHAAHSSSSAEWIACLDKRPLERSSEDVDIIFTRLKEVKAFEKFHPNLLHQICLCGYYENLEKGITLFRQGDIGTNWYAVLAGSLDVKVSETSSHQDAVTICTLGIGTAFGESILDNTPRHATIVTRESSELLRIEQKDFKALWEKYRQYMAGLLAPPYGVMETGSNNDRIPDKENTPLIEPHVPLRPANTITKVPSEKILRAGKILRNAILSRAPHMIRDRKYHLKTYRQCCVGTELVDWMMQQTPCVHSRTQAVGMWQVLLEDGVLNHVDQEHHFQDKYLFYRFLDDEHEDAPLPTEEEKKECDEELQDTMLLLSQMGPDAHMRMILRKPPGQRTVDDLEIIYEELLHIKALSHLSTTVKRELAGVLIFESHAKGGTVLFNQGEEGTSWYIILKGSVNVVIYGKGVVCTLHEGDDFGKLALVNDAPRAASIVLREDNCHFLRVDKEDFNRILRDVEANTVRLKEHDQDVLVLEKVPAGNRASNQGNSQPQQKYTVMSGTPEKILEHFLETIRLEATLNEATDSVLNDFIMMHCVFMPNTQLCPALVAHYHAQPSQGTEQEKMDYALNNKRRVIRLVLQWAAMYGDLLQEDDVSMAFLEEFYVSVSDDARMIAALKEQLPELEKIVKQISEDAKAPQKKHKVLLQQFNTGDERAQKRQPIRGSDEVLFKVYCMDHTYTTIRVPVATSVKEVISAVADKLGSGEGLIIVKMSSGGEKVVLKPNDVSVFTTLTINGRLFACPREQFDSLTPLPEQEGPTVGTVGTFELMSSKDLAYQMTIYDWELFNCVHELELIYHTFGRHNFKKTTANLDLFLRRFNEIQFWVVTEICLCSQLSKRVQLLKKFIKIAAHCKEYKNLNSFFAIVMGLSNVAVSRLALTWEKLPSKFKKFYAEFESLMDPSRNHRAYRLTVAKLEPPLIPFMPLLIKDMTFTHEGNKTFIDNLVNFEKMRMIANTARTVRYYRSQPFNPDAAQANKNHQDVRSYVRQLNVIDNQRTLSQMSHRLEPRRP
compound,measurement,setting,value
COc1ccc2nc(-c3cc(OC)c(OC)c(OC)c3)cc(C(=O)NCC(=O)Nc3ccc(C(C)=O)cc3)c2c1,Potency,[1],inactive
same,Potency,[2],7.56 µM (active)
same,Potency,[3],inactive
same,Potency,[4],12.9 µM (active)
O=c1cc(N2CCN(c3cccc(C(F)(F)F)c3)CC2)[nH]c(=O)n1C1CCCCC1,Potency,[1],inactive
same,Potency,[2],3.01 µM (active)
same,Potency,[4],inactive
C=C(C)[C@@H]1CC=C(COC(=O)NC(=O)c2ncn3c(=O)n(C)nnc23)CC1,Potency,[1],inactive
same,Potency,[2],inactive
same,Potency,[4],inactive
Cc1csc2c(N[C@@H](C)CN3CCN(S(=O)(=O)c4ccc(Cl)c(Cl)c4)CC3)ncnc12,Potency,[1],0.425 µM (active)
same,Potency,[2],6.01 µM (active)
same,Potency,[4],2.9 µM (active)
same,Potency,[5],8.17 µM (active)
COc1ccc2c(NC(=O)Nc3cccc(C(F)(F)F)n3)ccnc2c1,Potency,[1],inactive
same,Potency,[2],3.01 µM (active)
same,Potency,[4],4.09 µM (active)
CCO[C@H]1CN(C2CCC(O)(c3ccc4c(c3)OCO4)CC2)C[C@@H]1NC(=O)CNC(=O)c1cccc(C(F)(F)F)c1 (some centres not stated),Potency,[1],3.38 µM (active)
same,Potency,[2],12 µM (active)
same,Potency,[4],inactive
CC(C)NC(=O)COc1cccc(-c2nc(Nc3ccc4[nH]ncc4c3)c3ccccc3n2)c1,Potency,[1],2.68 µM (active)
same,Potency,[2],0.19 µM (active)
same,Potency,[4],7.42 µM (active)
N#Cc1ccc(Nc2nc(-c3ccc(O)cc3O)cs2)cc1C(F)(F)F,Potency,[1],5.35 µM (active)
same,Potency,[2],1.69 µM (active)
same,Potency,[3],inactive
same,Potency,[4],16.3 µM (active)
same,outcome,[6],inactive
same,outcome,[7],inactive
same,outcome,[8],inactive
O=C(Nc1ccc(C(O)(C(F)(F)F)C(F)(F)F)cc1)c1ccc(C(F)(F)F)cc1,Potency,[1],19 µM (active)
same,Potency,[2],10.7 µM (active)
same,Potency,[4],5.78 µM (active)
same,Potency,[5],5.78 µM (active)
Cc1c(NC(=O)OCC2COCCN2)cn2ncnc(Nc3ccc4c(cnn4Cc4cccc(F)c4)c3)c12 (configuration not stated),Potency,[1],21.3 µM (active)
same,Potency,[2],19 µM (active)
same,Potency,[4],14.5 µM (active) and 18.6 µM (active)
same,Potency,[5],16.3 µM (active) and 16.6 µM (active)
COc1cc2ncnc(Oc3ccc(CC(=O)Nc4cnn(C(C)C)c4)cc3)c2cc1OC,Potency,[1],inactive
same,Potency,[2],13.5 µM (active)
same,Potency,[4],16.3 µM (active)
Nc1cccc(CNC(=O)c2ccc(Oc3ccc(OCc4cccc(F)c4)cc3)nc2)c1,Potency,[1],inactive
same,Potency,[2],9.52 µM (active)
same,Potency,[4],11.5 µM (active)
N#Cc1ccc2ncnc(NCCc3ccccc3)c2c1,Potency,[1],15.1 µM (active)
same,Potency,[2],26.8 µM (active)
same,Potency,[4],6.49 µM (active)
same,Potency,[5],4.09 µM (active)
CC(C)c1ccc(-c2cc(=O)c3ccccc3o2)cc1,Potency,[1],15.1 µM (active)
same,Potency,[2],5.35 µM (active)
same,Potency,[4],23 µM (active)
COC(=O)c1cc(Br)cnc1N1CCC(NC2CCCCC2)C(O)C1 (configuration not stated),Potency,[1],0.019 µM (active)
same,Potency,[2],inactive
same,Potency,[4],inactive
COc1cc(-c2cn(C3CCc4c(F)cccc4N(CC(F)(F)F)C3=O)nn2)ccc1-n1cnc(C)c1 (configuration not stated),Potency,[1],26.8 µM (active)
same,Potency,[2],12 µM (active)
same,Potency,[4],18.3 µM (active)
CN(C)C(=O)Nc1cccc(-c2ccc(N(C)C)cc2)c1,Potency,[1],21.3 µM (active)
same,Potency,[2],23.9 µM (active)
same,Potency,[4],inactive
same,Potency,[5],inactive
CCCc1cc(C)[nH]c(=O)c1CNC(=O)c1cc(-c2ccnc(N3CCN(C)CC3)c2)cc2c1cnn2C(C)C,Potency,[1],23.9 µM (active)
same,Potency,[2],13.5 µM (active)
same,Potency,[4],12.9 µM (active) and 16.6 µM (active)
CC(=O)NCc1cccc(OC[C@@H](O)CNCCc2ccc(NS(=O)(=O)c3ccccc3)cc2)c1,Potency,[1],0.849 µM (active)
same,Potency,[2],0.674 µM (active)
same,Potency,[4],inactive
same,Potency,[5],inactive
O=S(=O)(NCc1cccc2ccccc12)c1cc(Cl)c(Oc2cccc(N3CCNCC3)c2)s1,Potency,[1],8.49 µM (active)
same,Potency,[2],1.69 µM (active)
same,Potency,[4],7.28 µM (active)
CC(C)S(=O)(=O)NC[C@H](C)c1ccc(-c2ccc(CCNS(C)(=O)=O)cc2)cc1,Potency,[1],inactive
same,Potency,[2],10.7 µM (active)
same,Potency,[4],6.49 µM (active)
Cc1c(NC(=O)c2cc3c(s2)CCCC3)cccc1-c1cn(C)c(=O)c(Nc2ccc(C3C(=O)N(C)CCN3C)cc2)n1 (configuration not stated),Potency,[1],inactive
same,Potency,[2],1.2 µM (active)
same,Potency,[4],12.9 µM (active)
COc1ccc(Cl)c(Nc2ncnc3cc(OCC4CCN(C)CC4)c(OC)cc23)c1,Potency,[1],inactive
same,Potency,[2],inactive
same,Potency,[4],13.2 µM (active)
C#CCOc1ccc2c(c1)c(-c1ccc(C(C)C)cc1)nc(=O)n2C(C)C,Potency,[1],23.9 µM (active)
same,Potency,[2],2.68 µM (active)
same,Potency,[4],8.17 µM (active)
O=C(CCl)Nc1cccc(NC2=NS(=O)(=O)c3ccccc32)c1,Potency,[1],inactive
same,Potency,[2],15.1 µM (active)
same,Potency,[4],9.34 µM (active)
Cc1onc(-c2ccccc2)c1C(=O)N1CCN(c2ccc([N+](=O)[O-])cc2Cl)CC1,Potency,[1],5.35 µM (active)
same,Potency,[2],9.52 µM (active)
same,Potency,[4],inactive
COC(=O)C(Cc1ccc(OCCn2c(=O)sc3cc(C(=O)c4ccccc4)ccc32)cc1)C(=O)OC,Potency,[1],inactive
same,Potency,[2],2.13 µM (active)
same,Potency,[4],inactive
